Assay outcomes deposited in PubChem by National Center for Advancing Translational Sciences (NCATS).
SMN2 splice up: enhancers of SMN2 splice variant expression | HEK293 SMN2-luciferase splicing reporter, luminescence, 30-36 h | Potency, µM (top dose mostly 46.1 µM), for inactives: at the top dose activity change, positive = activation, most hits filed as activators | actives 2.8% (n = 210,000) | AID 1458; also: % of control where 0% means no effect; nearly all actives have a fitted effect of over 55% in size
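qHTS luciferase splicing reporter: luminescence rises when SMN2 exon 7 is included in transfected HEK293 cells. Compound exposure lasted 30-36 h at 37C, with 4.5 mM final sodium butyrate as control, followed by a ONE-Glo read.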
FLuc modulator: inhibits or activates purified firefly luciferase, miR-21 counter-screen; purified FLuc, Km substrates, luminescence inhibition; actives 6.9% (n = 360,000); P08659; Potency, µM (doses to about 57.5 µM), for inactives: at the highest dose activity change, negative = inhibition, usual class: inhibitors;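 also: plate controls were vehicle for no effect and reference inhibitor for full effect; nearly all actives have a fitted effect of over 55% in size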
Target sequence (P08659 whole entry, looked up): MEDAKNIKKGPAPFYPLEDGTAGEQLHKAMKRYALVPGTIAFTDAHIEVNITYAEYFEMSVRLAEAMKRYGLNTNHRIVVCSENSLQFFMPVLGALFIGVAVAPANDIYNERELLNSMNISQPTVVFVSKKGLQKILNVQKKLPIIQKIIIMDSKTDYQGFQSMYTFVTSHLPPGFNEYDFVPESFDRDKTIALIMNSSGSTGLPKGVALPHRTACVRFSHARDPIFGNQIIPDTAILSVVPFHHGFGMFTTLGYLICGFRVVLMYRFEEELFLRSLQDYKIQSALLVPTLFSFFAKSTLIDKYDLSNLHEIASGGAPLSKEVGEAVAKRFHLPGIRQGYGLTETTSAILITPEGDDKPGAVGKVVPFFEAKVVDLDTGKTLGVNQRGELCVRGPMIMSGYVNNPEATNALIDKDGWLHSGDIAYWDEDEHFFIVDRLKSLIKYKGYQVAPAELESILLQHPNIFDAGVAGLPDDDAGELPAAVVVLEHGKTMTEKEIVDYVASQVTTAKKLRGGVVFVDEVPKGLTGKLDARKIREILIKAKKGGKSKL
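Biochemical qHTS of compounds, final roughly 60 µM downward over six points, against 10 nM purified firefly luciferase using Km concentrations of substrates (10 uM D-luciferin, 10 uM ATP) in Tris acetate pH 7.5 buffer; luminescence output.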
ELG1 DNA repair: ELG1-dependent DNA repair inhibition; HEK293T ELG1-luciferase reporter, luminescence, 16 h; DNA damage induced by 5-fluorouridine; Potency, µM (doses to about 46.1 µM), for the others: top-dose activity change, negative = inhibition, actives largely listed as inhibitors; actives 2.3% (n = 330,000); AID 504467; also: % is scaled to controls: 0 for no effect and ±100 for the full control effect; nearly all actives have a fitted effect of over 55% in size
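Quantitative HTS, concentration-response format. 2,000 cells/well co-treated with 5-fluorouridine and compound, 16 hr in 5% CO2 at 37 °C; ONE-Glo luminescence read after 30 min.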
ELG1 genotox: induces genotoxicity in HEK293T cells with luciferase-tagged ELG1; HEK293T ELG1-luciferase reporter, luminescence, 16 h; AID 504466; actives 1.3% (n = 330,000); Potency, µM (highest dose often 46 µM), inactives show at the top dose activity change, positive = activation, actives largely listed as activators; also: % of control where 0% means no effect; nearly all actives have a fitted effect of over 60% in size
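Step 1: seed 2,000 HEK293T ELG1-luciferase cells per well. Step 2: add compound or DMSO, incubate 16 hr at 37 °C. Step 3: ONE-Glo, 30 min at room temperature, read luminescence.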
Rab9 prom act: activators of Rab9 promoter. Potency, µM (top dose mostly 9.22 µM), inactives show at the top dose activation, negative = inhibition, most hits filed as activators. actives 2.8% (n = 320,000). Huh7 Rab9 promoter-luciferase reporter, luminescence, 24 h; also: % of control where 0% means no effect; nearly all actives have a fitted effect of over 60% in size
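Huh7 cells stably carrying a Rab9 promoter-luciferase reporter, 1500 cells per well in OP-MEM I with 10% FBS, treated with compound 24 hours at 37C. Luciferase activity read by luminescence after 10 minutes with Amplite reagent.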
NPC1 promoter act: activators of NPC1 promoter | Potency, µM (top dose mostly 9.22 µM), for inactives: top-dose activation, hits mostly activators | actives 2.4% (n = 320,000) | Huh7 NPC1 promoter luciferase reporter, 24 h | AID 485313; also: % of control where 0% means no effect; nearly all actives have a fitted effect of over 60% in size
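In 1536-well qHTS, Huh7 cells harboring an NPC1 promoter–luciferase construct received compound for 24 h; activation was quantified by luminescence following luciferase reagent addition.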
Active calls of the source: *; ? = inconclusive; · = no result shown; [ ] = dose if it differs, or a comment. Hits are enriched below; roughly 9.4% of the tested compounds scored in any of these assays. Calls follow the shape of the dose curve; as a rule, active = well fitted curve in the direction sought with a large enough effect; inconclusive = small, poorly fitted or top-dose-only effect, or another doubt; inactive = no such curve, though single readings can be large; an effect the other way counts as inactive or inconclusive. Potency is read from the fitted curve at half-maximal effect.

SMILES | SMN2 splice up | FLuc modulator | ELG1 DNA repair | ELG1 genotox | Rab9 prom act | NPC1 promoter act
O=C(COC(=O)Cn1cnc2ccccc21)Nc1cc(S(=O)(=O)N2CCOCC2)ccc1Cl | · | -1.2% | -4.6% | -0.5% | -2.3% | -2.1%
CCCCN(C)CCCNC(=O)Cn1ncc2c3ccccc3n(Cc3ccccc3F)c2c1=O | 1.4% | -5.4% | · | · | · | ·
Clc1ccc2[nH]cc(-c3nnnn3-c3ccccc3)c2c1 | -7.8% | 23.9µM* | -29.8% | -1.7% | -3.1% | -4.0%
O=C(CSc1nc2ccccc2c2nc(-c3ccccc3)nn12)Nc1ccc(F)cc1 | · | 2.5% | · | · | · | ·
CCc1ccc(NC(=O)CN2C(=O)CC(c3ccccc3)Sc3ccccc32)cc1 (centres undefined) | -0.9% | -13.5% | · | · | · | ·
CCN1CCN(c2ccc(NC(=O)c3cccc(F)c3)cc2Cl)CC1 | · | 16.9µM* | ? | ? | 3.55µM* | ?
Cc1c(O)ccc2c(CN(C)Cc3ccccc3)cc(=O)oc12 | · | ? | 13µM* | 1.3% | -1.1% | 12.7%
COc1cc(/C=C2/C(=O)NN(c3cccc(C)c3)C2=O)cc([N+](=O)[O-])c1O | 6.4% | 21.3µM* | -4.4% | 0.8% | -3.6% | -1.1%
Cc1ccc2c(c1)C(=O)C(=O)N2CCOc1ccccc1 | -19.0% | 13.5µM* | 10.0% | ? | -3.1% | -5.6%
O=C(NCc1ccccc1Cl)c1cc2c(s1)-c1ccc(Cl)cc1SC2 | -1.8% | -11.2% | · | · | · | ·
CCN1CCN(c2cc(C)c3cc(NC(=O)/C=C/c4cccc(Cl)c4)ccc3n2)CC1 | 2.2% | -18.4% | · | · | · | ·
Cc1ccc(N2C(=O)C(CC(=O)Nc3ccc(F)cc3)N(Cc3ccc4c(c3)OCO4)C2=O)cc1 (centres undefined) | ? | -0.1% | · | · | · | ·
CN(C)CCCNc1cc(N2CCN(C3CCCCC3)CC2)c2noc3c2c1C(=O)c1ccccc1-3 | -22.3% | -3.1% | · | · | · | ·
Clc1cccc(Cl)c1C1=NOC(c2nnc(-c3ccccc3)o2)C1 (centres undefined) | · | 19µM* | ? | 16.4% | ? | 29.9%
Cc1cc(NC(=O)c2nn3cccnc3c2Cl)no1 | 10µM* | 10.7µM* | ? | ? | 1.41µM* | 1.78µM*
Oc1[nH]c2ccccc2c1N=Nc1ccc(F)cc1 | -12.2%[1.84 µM] | 4.78µM* | ? | ? | ? | 23.0%
O=C(NCCSCc1ccco1)Nc1ccccc1 | · | 16.9µM* | 0.0% | 11.5% | 24.1% | 26.3%
Cc1ccc(C(=O)Nc2ccccc2C(=O)OCc2cc(=O)n3nc(C4CC4)sc3n2)cc1 | · | -0.8% | · | · | · | ·
O=C1c2ccccc2C(=O)N1CCC#Cc1ccc2cc(CCO)oc(=O)c2c1 | · | -3.0% | -1.6% | 1.2% | -7.6% | -5.2%
S=C(NCCc1ccccc1)Nc1ccc(Br)cc1 | 20µM* | 19µM* | ? | 14.0% | ? | 20.5%
CC1=NN(c2ccccc2)C(=O)C1N=Nc1ccccc1 (centres undefined) | 14.1µM* | 2.39µM* | ? | ? | ? | ?
CCN(C(=O)COC(=O)c1c(C)nn(-c2ccccc2)c1C)C1CCS(=O)(=O)C1 (centres undefined) | · | -18.5% | ? | 16.3% | ? | 20.2%
COc1ccc(CCNC(=O)c2ccc(CNc3nc(=S)[nH]c4ccccc34)cc2)cc1OC | -24.1% | -5.8% | 14.6µM* | -17.0% | 0.8% | -0.9%
S=c1[nH]c(-c2ccccc2)cn1/N=C/c1cccs1 | · | -14.7% | ? | -0.6% | ? | 1.41µM*
Cc1ccc(NS(=O)(=O)c2ccc(C(=O)NCc3cccnc3)cc2)cc1 | · | 21.3µM* | ? | ? | 7.2% | 17.0%
SMILES | SMN2 splice up | FLuc modulator | ELG1 DNA repair | ELG1 genotox | Rab9 prom act | NPC1 promoter act
CSc1ccc(CCNC(=O)c2ccc3c(c2)nc2n3CCC(C)C2)cc1 (centres undefined) | · | -19.7% | · | · | · | ·
CCn1c(/C=C/c2ccccc2)nc2ccccc2c1=O | · | -16.5% | -18.8% | -7.3% | -0.5% | -1.2%
COCCN1CCN(Cc2ccc(C(=O)NC(C)C)cc2)C(=O)C1=O | · | 0.1% | · | · | · | ·
O=C(CN1C(=O)COc2ccc(S(=O)(=O)N3CCCCCC3)cc21)Nc1cccc(Cl)c1 | · | -16.9% | · | · | · | ·
O=C(NNC(=O)c1cc2cc(Br)ccc2oc1=O)c1ccc(O)cc1 | -4.2% | -17.1% | 0.2% | -1.3% | -2.0% | -3.7%
COc1cc2c(cc1OC)C(c1ccc(Cl)cc1)N(c1ccc(C)c(F)c1)C(=O)C2 (centres undefined) | -31.1% | -1.1% | · | · | · | ·
Cc1cc(C(=O)Nc2sc3c(c2C#N)CCC(C)C3)cs1 (centres undefined) | 3.98µM* | ? | ? | 4.61µM* | 0.562µM* | 1.26µM*
O=C(Nc1ccc2c(c1)CCC2)Nc1ccccc1Cl | · | 1.51µM* | ? | 2.31µM* | 1.78µM* | 1.41µM*
Fc1ccc(-c2nnc(Cc3ccc(Cl)cc3)o2)cc1 | · | 16.9µM* | ? | ? | 26.3% | ?
CCOc1ccc(C(=O)NCc2nnnn2-c2ccc(C)c(C)c2)cc1OCC | · | -3.0% | · | · | · | ·
CC(C)CCNC(=O)/C=C/c1ccc(Br)cc1 | -5.5% | 13.5µM* | ? | 4.2% | 4.7% | 0.3%
CCC(=O)Nc1cccc(-c2cc3ccccc3oc2=O)c1 | -37.2% | 12µM* | ? | ? | ? | ?
COc1ccc(-c2noc(CSc3nnc(C)n3-c3cccc(C)c3)n2)cc1 | -9.2% | 4.1% | · | · | · | ·
CCn1nnc2sc3c(c2c1=O)CCC(C)C3 (centres undefined) | -5.4% | 13.5µM* | ? | 15.1% | ? | ?
Cc1ccc(CNC(=O)CCN2C(=O)C(C)Oc3ccc(C)cc32)cc1 (centres undefined) | -9.3% | -7.4% | · | · | · | ·
Cc1ccccc1NC(=O)Nc1ccc2c(c1)OCO2 | · | ? | ? | ? | 2.82µM* | ?
CCc1nc(Cl)c(C#N)c2c1CCCC2 | -3.2% | 0.9% | 13µM* | -6.1% | 2.8% | -3.4%
COc1ccccc1NC(=O)c1ccccc1C(=O)O | 6.4% | -3.5% | 12.2% | 2.0% | 1.4% | -2.5%
N#Cc1cc([N+](=O)[O-])c2sc(C(N)=O)[n+]([O-])c2c1 | · | · | · | · | -2.3%[46.1 µM] | -14.1%[46.1 µM]
CC[C@]12c3[nH]c4ccc(Cl)cc4c3CCN1C(=O)[C@@H](CC(=O)NCCc1ccccn1)C[C@@H]2C(=O)N1CCN(C(=O)C2CC2)CC1 | · | · | 2.9% | 11.1% | · | ·
COc1cccc(-c2nc(-c3ccc(NC(=O)c4ccncc4)cc3)no2)c1 | -67.2% | -9.5% | -12.4% | 0.6% | 27.9% | 2.7%
CCSc1nnc(NC(=O)c2cccnc2Cl)s1 | 17.8µM* | ? | ? | ? | 11.2% | 17.8%
O=C(O)c1cc(/C=C/c2ccc(N3CCOCC3)c([N+](=O)[O-])c2)nc2ccccc12 | · | 1.2µM* | ? | ? | ? | ?
CC(C)NC(=O)N1CCN(S(=O)(=O)c2ccc3c(ccn3C)c2)CC1 | · | 0.1% | · | · | · | ·
